# Records with an inconclusive call do not appear. A call without a number means that no potency is given here. Calls of active or inactive are those of the source. The call rests on the fitted dose curve; in most records, active means well fitted curve in the direction sought with a large enough effect; inconclusive means small, poorly fitted or top-dose-only effect, or another doubt; inactive means no such curve, though single readings can be large; an effect the other way counts as inactive or inconclusive.
# Target: Aldehyde dehydrogenase, mitochondrial (Homo sapiens) (UniProt P05091)
# Test: qHTS for Inhibitors of the Aldehyde Dehydrogenase Family (ALDH2) Primary screen (AID 2061308); further: nearly all actives have a fitted effect of over 55% in size
# Conditions: ALDH2 enzyme inhibition qHTS, 1536-well; series mostly up to 56 µM
row,Compound,Potency
1,Cc1cccc(-c2csc3ncnc(Sc4nnnn4C)c23)c1,inactive
2,Cc1ccc(NS(=O)(=O)c2cc3c(cc2Cl)NC(=O)CO3)cc1Cl,inactive
3,CN1CCOc2ccc(S(=O)(=O)N3CCN(S(=O)(=O)c4c(F)cccc4F)CC3)cc21,inactive
4,C=C(C(=O)O)[C@@H]1CC[C@@]2(C)CC[C@H](O)[C@@]2(C(C)=O)C1,inactive
5,O=C(Cn1cc(CNC(=O)c2ccccc2)nn1)Nc1cc(C(F)(F)F)ccc1Cl,inactive
6,COc1cc(NC(=O)C(OC(=O)CNC(=O)c2ccccc2)c2ccccc2)cc(OC)c1 (stereo not given),inactive
7,CCCC1CCN(C(=O)CC(c2ccc3c(c2)OCO3)c2c(O)cc(OC)cc2OC)C1 (stereo not given),inactive
8,CC(=O)c1cccc(NC(=O)c2cnn3c(C)cc(C)nc23)c1,inactive
9,COc1ccc2c(c1)Oc1nc(-c3ccc(C)cc3)nc(SCC(=O)Nc3cccc(C(=O)O)c3)c1C2,inactive
10,Cc1ccc(S(=O)(=O)Nc2cnccc2C(=O)Nc2nc(-c3ccccc3)cs2)cc1,inactive
11,CC(C)CN1CC2=C(C1=O)C(c1ccccc1Cl)N=C(Nc1nc3ccccc3o1)N2 (stereo not given),inactive
12,CC(O)C(O)/C=C/C=C/C(=O)O[C@@H]1C=C(C(=O)O)[C@](O)(CO)[C@@]2(C)CCCC(C)(C)[C@H]12 (stereo not given in full),inactive
13,C=C(CCC1=C(C)[C@H]2[C@H](CC3[C@@H]4CC=C5C[C@@H](O)C[C@@H](O)[C@]5(C)C4[C@H](O)C[C@@]32C)O1)CO[C@@H]1O[C@H](CO)[C@@H](O)[C@H](O)[C@H]1O (stereo not given in full),inactive
14,c1cncc(CNc2ncnc3ccc(-c4ccco4)cc23)c1,inactive
15,COc1ccc(-c2csc(NC(=O)c3ccccc3NS(=O)(=O)c3ccc(C)cc3)n2)cc1,inactive
16,COc1ccccc1-c1nnc2n1N=C(c1ccc(OC(F)F)c(OCC3CC3)c1)CS2,inactive
17,COc1ccc(C2Nc3ccccc3C(=O)N2Cc2ccco2)cc1COc1c(C)cccc1C (stereo not given),inactive
18,CCCn1c(-c2ccc(F)cc2)nc2c(NCCCN(C)C)nc(C)nc21,inactive
19,O=C(NCCc1nc2ccccc2n1CCOc1ccc(C(F)(F)F)cc1)C1CCCCC1,inactive
20,O=S(=O)(NCC1CCC(NS(=O)(=O)c2c(F)cccc2F)CC1)c1ccc2c(c1)OCCO2 (stereo not given),inactive

row,Compound,Potency
1,CC1=C(CC(=O)O)c2cc(F)ccc2C1=Cc1ccc(S(C)(=O)=O)cc1,inactive
2,O=C(COC(=O)CNC(=O)C1CCCCC1)Nc1cc(C(F)(F)F)ccc1Cl,inactive
3,COc1ccc(C2=Nn3c(nnc3-c3ccc(OC)cc3OC)SC2)c(OC)c1,inactive
4,Cc1nc(N2CCOCC2)c2nc(-c3ccccc3)n(C(C)CN(C)C)c2n1 (stereo not given),inactive
5,COc1cc(OC)c2c(c1)OC(=O)CC2c1ccc2c(c1)OCO2 (stereo not given),inactive
6,Cn1c2cc(C#N)sc2c2cnn(Cc3ccc(F)cc3)c(=O)c21,inactive
7,CN1CCN(c2cccc(Nc3nn4c(=O)c5ccccc5nc4s3)c2)CC1,inactive
8,CCNC(=O)c1ccc(-c2ccc3ncnc(NCc4nccs4)c3c2)o1,inactive
9,N#Cc1c(-c2ccccc2)no[n+]1[O-],inactive
10,O=C(NC(c1ccco1)c1cc(Cl)c2cccnc2c1O)c1ccc(F)c(F)c1 (stereo not given),inactive
11,Cc1cnc(NC(=O)c2cc(S(=O)(=O)N(C)C)ccc2N2CCCC2)s1,inactive
12,Cc1nc(NCc2ccccc2)c2nc(-c3ccccc3)n(CCN3CCOCC3)c2n1,inactive
13,Clc1cccc(-c2ccc3ncnc(NCc4ccc5c(c4)OCO5)c3c2)c1,inactive
14,CC(C)(C)OC(=O)N1CCN(c2ccc(NCc3nnc(-c4ccc(C#N)cc4)o3)cc2)CC1,inactive
15,COc1ccc(C2=Nn3c(nnc3-c3ccccc3F)SC2)cc1OC1CCCC1,inactive
16,Cc1c[nH]c2nccc(Oc3c(F)cc(Nc4cc(Cl)nc(N)n4)cc3F)c12,inactive
17,CCCn1c(C)nc2c(N3CCN(C)CC3)nc(C)nc21,inactive
18,C[C@@H](NC(c1ccc(F)cc1)c1ccc2cccnc2c1O)c1ccccc1 (stereo not given in full),inactive
19,Cc1nnc2sc(-c3cccc(NC(=O)c4ccc(-c5cccc(Cl)c5)o4)c3)nn12,inactive
20,Cc1cccc(-n2cnc3cc(C(=O)N4CCC(c5ccccc5)CC4)ccc32)c1,inactive

# Target: Retinaldehyde dehydrogenase 3 (Homo sapiens) (UniProt P47895)
# Test: qHTS for Inhibitors of the Aldehyde Dehydrogenase Family (ALDH1A3) Primary screen (AID 2061315)
# Conditions: ALDH inhibition qHTS; series mostly up to 56 µM
row,Compound,Potency
1,Cc1cccc(-c2csc3ncnc(Sc4nnnn4C)c23)c1,inactive
2,Cc1ccc(NS(=O)(=O)c2cc3c(cc2Cl)NC(=O)CO3)cc1Cl,inactive
3,CN1CCOc2ccc(S(=O)(=O)N3CCN(S(=O)(=O)c4c(F)cccc4F)CC3)cc21,inactive
4,C=C(C(=O)O)[C@@H]1CC[C@@]2(C)CC[C@H](O)[C@@]2(C(C)=O)C1,inactive
5,O=C(Cn1cc(CNC(=O)c2ccccc2)nn1)Nc1cc(C(F)(F)F)ccc1Cl,inactive
6,COc1cc(NC(=O)C(OC(=O)CNC(=O)c2ccccc2)c2ccccc2)cc(OC)c1 (stereo not given),inactive
7,CCCC1CCN(C(=O)CC(c2ccc3c(c2)OCO3)c2c(O)cc(OC)cc2OC)C1 (stereo not given),inactive
8,CC(=O)c1cccc(NC(=O)c2cnn3c(C)cc(C)nc23)c1,inactive
9,COc1ccc2c(c1)Oc1nc(-c3ccc(C)cc3)nc(SCC(=O)Nc3cccc(C(=O)O)c3)c1C2,inactive
10,Cc1ccc(S(=O)(=O)Nc2cnccc2C(=O)Nc2nc(-c3ccccc3)cs2)cc1,inactive
11,CC(C)CN1CC2=C(C1=O)C(c1ccccc1Cl)N=C(Nc1nc3ccccc3o1)N2 (stereo not given),inactive
12,CC(O)C(O)/C=C/C=C/C(=O)O[C@@H]1C=C(C(=O)O)[C@](O)(CO)[C@@]2(C)CCCC(C)(C)[C@H]12 (stereo not given in full),inactive
13,C=C(CCC1=C(C)[C@H]2[C@H](CC3[C@@H]4CC=C5C[C@@H](O)C[C@@H](O)[C@]5(C)C4[C@H](O)C[C@@]32C)O1)CO[C@@H]1O[C@H](CO)[C@@H](O)[C@H](O)[C@H]1O (stereo not given in full),inactive
14,c1cncc(CNc2ncnc3ccc(-c4ccco4)cc23)c1,inactive
15,COc1ccc(-c2csc(NC(=O)c3ccccc3NS(=O)(=O)c3ccc(C)cc3)n2)cc1,inactive
16,COc1ccccc1-c1nnc2n1N=C(c1ccc(OC(F)F)c(OCC3CC3)c1)CS2,inactive
17,COc1ccc(C2Nc3ccccc3C(=O)N2Cc2ccco2)cc1COc1c(C)cccc1C (stereo not given),inactive
18,CCCn1c(-c2ccc(F)cc2)nc2c(NCCCN(C)C)nc(C)nc21,inactive
19,O=C(NCCc1nc2ccccc2n1CCOc1ccc(C(F)(F)F)cc1)C1CCCCC1,inactive
20,O=S(=O)(NCC1CCC(NS(=O)(=O)c2c(F)cccc2F)CC1)c1ccc2c(c1)OCCO2 (stereo not given),inactive

row,Compound,Potency
1,CC1=C(CC(=O)O)c2cc(F)ccc2C1=Cc1ccc(S(C)(=O)=O)cc1,inactive
2,O=C(COC(=O)CNC(=O)C1CCCCC1)Nc1cc(C(F)(F)F)ccc1Cl,inactive
3,COc1ccc(C2=Nn3c(nnc3-c3ccc(OC)cc3OC)SC2)c(OC)c1,inactive
4,Cc1nc(N2CCOCC2)c2nc(-c3ccccc3)n(C(C)CN(C)C)c2n1 (stereo not given),inactive
5,COc1cc(OC)c2c(c1)OC(=O)CC2c1ccc2c(c1)OCO2 (stereo not given),inactive
6,Cn1c2cc(C#N)sc2c2cnn(Cc3ccc(F)cc3)c(=O)c21,inactive
7,CN1CCN(c2cccc(Nc3nn4c(=O)c5ccccc5nc4s3)c2)CC1,inactive
8,CCNC(=O)c1ccc(-c2ccc3ncnc(NCc4nccs4)c3c2)o1,inactive
9,N#Cc1c(-c2ccccc2)no[n+]1[O-],inactive
10,O=C(NC(c1ccco1)c1cc(Cl)c2cccnc2c1O)c1ccc(F)c(F)c1 (stereo not given),inactive
11,Cc1cnc(NC(=O)c2cc(S(=O)(=O)N(C)C)ccc2N2CCCC2)s1,inactive
12,Cc1nc(NCc2ccccc2)c2nc(-c3ccccc3)n(CCN3CCOCC3)c2n1,inactive
13,Clc1cccc(-c2ccc3ncnc(NCc4ccc5c(c4)OCO5)c3c2)c1,inactive
14,CC(C)(C)OC(=O)N1CCN(c2ccc(NCc3nnc(-c4ccc(C#N)cc4)o3)cc2)CC1,inactive
15,COc1ccc(C2=Nn3c(nnc3-c3ccccc3F)SC2)cc1OC1CCCC1,inactive
16,Cc1c[nH]c2nccc(Oc3c(F)cc(Nc4cc(Cl)nc(N)n4)cc3F)c12,inactive
17,CCCn1c(C)nc2c(N3CCN(C)CC3)nc(C)nc21,inactive
18,C[C@@H](NC(c1ccc(F)cc1)c1ccc2cccnc2c1O)c1ccccc1 (stereo not given in full),inactive
19,Cc1nnc2sc(-c3cccc(NC(=O)c4ccc(-c5cccc(Cl)c5)o4)c3)nn12,inactive
20,Cc1cccc(-n2cnc3cc(C(=O)N4CCC(c5ccccc5)CC4)ccc32)c1,inactive

# — PubChem BioAssay (NCATS)
